Measured values reported in ChEMBL document CHEMBL3988442, “University of Dundee, Small-Polar-MMV Screening Library” (2021).
Out of some 48,000 compounds screened, about 13,000 (27%) showed an effect of 50% or more. The list shows a part of the results.

System: Wolbachia pipientis
Test: Anti-Wolbachia Cell-Based Screen
Format: functional
Parameters: scale not given: in the data most compounds retested in dose-response had high values
Conditions: 5 µM

| Structure (SMILES) | Percent Effect [%] |
| --- | --- |
| CCN1C(=O)C[C@@H]2[C@@H]1CCN2S(=O)(=O)c1ccccc1 | -17.79 |
| CCN1CC2(CC1=O)CN(C(=O)C(C)C)CCN(S(=O)(=O)CC)C2 (stereo not drawn) | 12.11 |
| CC(C)C(NC(=O)NCCNc1ncccn1)c1cccs1 (stereo not drawn) | 99.08 |
| Fc1cnc(N2CC[C@@H]3O[C@@H](COCc4ccccn4)CC[C@@H]32)nc1.O=C(O)C(F)(F)F.O=C(O)C(F)(F)F | -20.87 |
| Cc1cnn(C2CCCN(C(=O)Cc3c(C)nn(C)c3C)C2)c1 (stereo not drawn) | 112.6 |
| Cc1ncc2c(n1)CN(CC(O)COc1ccc(C#N)cc1)CC2 (stereo not drawn) | -6.644 |
| O=C(Cc1cccc(O)c1)NCCCNC(=O)c1cccc(F)c1 | 107.1 |
| CC(C)C(O)CNC(=O)Nc1cccc(-c2nccs2)c1 (stereo not drawn) | 0.8901 |
| O=C(c1cnco1)N1C[C@@H]2CC[C@H](Oc3ccccc3F)[C@@H]2C1 | -11.33 |
| Cc1ccc(CC(=O)Nc2ccc(CS(C)(=O)=O)c(F)c2)cc1 | -3.383 |
| CCN(C(=O)NCCc1ccc(C)cc1C)C(C)CS(C)(=O)=O (stereo not drawn) | -11.16 |
| Cc1ccccc1CC(C)(C)NC(=O)CCOc1cccc(C(N)=O)c1 | -6.35 |
| O=C(c1cnc(Nc2ccccc2)nc1)N1CCC2(CCNCC2)CC1 | 2.873 |
| N#Cc1cc2c(nc1SCc1cc(O)nc(O)n1)CCCC2 | 96.26 |
| O=C(O)C(F)(F)F.c1cncc(N2CCCn3nnc(COCC4CC4)c3C2)c1 | 122.7 |
| CCc1cc(N(C)CCc2noc(C)n2)nc(N2CCOCC2)n1 | -13.53 |
| Cc1nc(CN(C)C2CCN(Cc3nc4ccccc4s3)C2)no1 (stereo not drawn) | 10.14 |
| COc1c(CNC(C)C(=O)NC2CCCC2)c(C)nn1C (stereo not drawn) | 6.635 |
| Cc1nc(N2CCN(C(=O)c3ccsc3)CC2)c2cnn(C)c2n1 | 2.047 |
| COCCNC(=O)[C@H]1C[C@@H]2CCN(c3ccccc3)C[C@H]2O1.O=C(O)C(F)(F)F | 88.58 |
| NC(=O)N1CCCC(C(=O)NCCOc2ccc3c(c2)OCO3)C1 (stereo not drawn) | 6.711 |
| c1ccc2oc(C3CCN(Cc4ncon4)CC3)nc2c1 | -12.07 |
| COCCN1CCN(C(=O)c2ccc(C)cc2OC)[C@H]2CS(=O)(=O)C[C@H]21 | 5.009 |
| Cc1cc2nc(C(C)C)cc(NCCc3ccncc3)n2n1 | 142 |
| O=C(O)c1ccccc1-c1ccc(CN2CCC(CO)C2)cn1 (stereo not drawn) | 95.58 |
| NC(=O)c1c(SCCN2CCCCC2)sc2c(O)cc(=O)[nH]c12 | 88.72 |

| Structure (SMILES) | Percent Effect [%] |
| --- | --- |
| CC(C)N1CCCC(C(=O)N2CCN(c3cnn(C)c(=O)c3)CC2)C1 (stereo not drawn) | -17.55 |
| O=C1NCCCC12CCN(S(=O)(=O)N1CCOCC1)C2 (stereo not drawn) | -15.95 |
| CN(C)C(=O)N1CCC2(CC1)COCCN(c1ncccn1)C2 | 89.78 |
| CCNC(=O)[C@@H]1C[C@H](NC(=O)c2ccccc2C#N)CN1CCCSC | -7.827 |
| Cc1cc(OC(F)F)c(C(=O)NCC(O)c2cccc(F)c2)s1 (stereo not drawn) | -16.7 |
| CC(C)CN1C(=O)C2(CCN(Cc3ccc(F)cc3)C2)c2ccccc21 (stereo not drawn) | 132 |
| Brc1cnc(NCCCOCC2CCOCC2)nc1 | 13.33 |
| COCC(=O)N1CCC2(COCc3c(C)nc(N(C)C)nc32)C1 (stereo not drawn) | 100.6 |
| CCn1ccnc1CN1CCN(c2ncnc3ccsc23)CC1 | 18.95 |
| CC(C)c1ncc2c(n1)CN(Cc1ccc(C(N)=O)cc1)CC2 | -9.095 |
| CCCc1noc(CN2CCC(C(=O)Nc3cnn(CC)c3)CC2)n1 | 112.1 |
| CCCc1nc(C)c(CN2CC3(CCOC3)CCC2=O)s1 (stereo not drawn) | -4.631 |
| CC(C)(CO)Nc1cc(-c2cn[nH]c2)ncn1.Cl | 116.8 |
| Cc1ccc(NC2CCN(C(=O)c3cscn3)CC2)nn1 | 107.8 |
| Cc1cc(CN2CCCC2Cn2cncn2)no1 (stereo not drawn) | 1.75 |
| CC(C)N1CCOCC2(CN(Cc3ccco3)CCO2)C1 (stereo not drawn) | -3.394 |
| O=C(CCNC(=O)c1ccoc1)NCc1ccccc1F | 0.6342 |
| Cc1ccc(CN2CCN(c3nc4c(s3)c(C)nn4C)C(C)C2=O)cc1 (stereo not drawn) | -1.858 |
| O=C(C1CC=CC1)N1CCC2(CC1)CN(Cc1ccccn1)CCO2 | -14.52 |
| O=C(Nc1nc(-c2ccccc2)ns1)N1CCC(F)CC1 | -10.12 |
| CSc1ncc(C(=O)N2C[C@H]3CC[C@@H]2CN(c2ncccn2)C3)cn1 | -34.6 |
| Cc1nc(C)c(CC(=O)NCc2cccnc2OC2CCCC2)c(=O)[nH]1 | 2.143 |
| Cn1cccc1C(=O)N1CCC2(CC1)CN(c1ccccn1)CCO2.O=C(O)C(F)(F)F | -8.251 |
| Fc1ccc2[nH]c(C3CCCN3CCc3ccccn3)nc2c1 (stereo not drawn) | 17.03 |
| O=C(O)C(F)(F)F.O=C1COC2(CCN(Cc3ccoc3)CC2)CN1CCn1cccn1 | 2.726 |
| O=C(O)c1csc(S(=O)(=O)N2CCCc3cccc(OC(F)F)c32)c1 | -29.54 |

| Structure (SMILES) | Percent Effect [%] |
| --- | --- |
| CC(=O)N1CCC2(C1)c1ccccc1S(=O)(=O)N2C (stereo not drawn) | 115.8 |
| O=C(NCc1ccco1)c1cccc(CN2CCCC2CO)c1 (stereo not drawn) | -23.86 |
| Cc1cccn2cc(CC(=O)N3CCCC(n4cncn4)C3)nc12 (stereo not drawn) | 3.172 |
| COCCN(Cc1ccco1)Cc1nc(-c2ccsc2)no1 | 17.38 |
| Cc1ccc(CN2CCC3(CC2)C(=O)N(CC(C)C)CCN3C)s1.O=C(O)C(F)(F)F.O=C(O)C(F)(F)F | 102.6 |
| CS(=O)(=O)NCc1cncc2c1CCN(C(=O)c1ccccn1)C2 | 100.5 |
| Cc1cc(C)n(C2CCCN(C(=O)c3c(C)noc3C)C2)n1 (stereo not drawn) | -7.23 |
| O=C([C@H]1CCCO1)N1Cc2nccn2CC(COc2cccnc2)C1 (stereo partly drawn) | 99.26 |
| O=C(NC1CC1)[C@H]1CC[C@@H]2[C@@H](CCN2c2ncc(F)cn2)O1.O=C(O)C(F)(F)F | -10.92 |
| CCN(CC)CCn1cnc(-c2ccccc2)c1-c1ncc[nH]1 | -14.65 |
| COc1ncccc1-c1cc(C(N)=O)ccn1 | 12.1 |
| CCc1c(C(=O)O)nnn1-c1cc(C)ccc1C | 72.77 |
| Cc1nn(C)c(C)c1C1CCCN1Cc1cccc(C(N)=O)c1 (stereo not drawn) | 1.349 |
| Cn1c(C2CC2)nc2cc(NC(=O)C3(O)CCCC3)ccc21 | -3.273 |
| COc1ncccc1C(=O)NCC1Cc2ccccc2O1 (stereo not drawn) | 13.43 |
| Cc1nc(C2CCCN(C(=O)CCCn3ccnc3C)C2)no1 (stereo not drawn) | -5.463 |
| Cc1ccc(N2CC3(COCCN(Cc4ccccn4)C3)OCC2=O)s1.O=C(O)C(F)(F)F.O=C(O)C(F)(F)F (stereo not drawn) | -3.574 |
| CCn1c(C2CCCN2Cc2noc(C(C)(C)C)n2)nc2ccccc21 (stereo not drawn) | 117.3 |
| Cc1ccc(Cl)cc1N1CCC(CNC(=O)CCn2ccnc2)C1 (stereo not drawn) | 19.22 |
| CC(C)(C)c1nnc(CN2CCCC(c3cc(C(N)=O)[nH]n3)C2)o1 (stereo not drawn) | 1.877 |
| CO[C@H]1CNC[C@@H]1NC(=O)c1cc(C)nc2c(C)cc(C)cc12 | 0.2692 |
| Cc1ccc(C(=O)O)cc1-c1cccc(C(C)N(C)C)c1 (stereo not drawn) | -7.98 |
| COCC1CN(C(=O)Cc2ccccn2)Cc2c1cnn2CC1CC1.O=C(O)C(F)(F)F.O=C(O)C(F)(F)F (stereo not drawn) | -11.65 |
| N#Cc1ccc(NC(=O)N2CCCCC2CN2CCCC2=O)cc1 (stereo not drawn) | -0.03317 |
| Cn1ccc2ccc(C(=O)N3CCN(C(=O)N4CCOCC4)CC3)cc21 | 0.8109 |
| CN(C)CCN1CCOCC2(C1)CN(Cc1ccco1)CCO2.O=C(O)C(F)(F)F.O=C(O)C(F)(F)F.O=C(O)C(F)(F)F (stereo not drawn) | 27 |

| Structure (SMILES) | Percent Effect [%] |
| --- | --- |
| OCCCN1CCCC1c1ccc(Br)cc1 (stereo not drawn) | -3.155 |
| O=C(Nc1cccc2ccccc12)N1CCC(N2CCSCC2)CC1 | -0.7759 |
| CCOC(=O)NCCC(=O)NCc1ccnc(Oc2ccc(F)cc2)c1 | 11.47 |
| Cc1cc(N2CCCN(C(=O)Cc3cccnc3)CC2)ccn1 | -24.68 |
| Cc1cncc(C(=O)N2CCC3(CC2)NC(=O)CC3c2ccccc2)c1.O=C(O)C(F)(F)F (stereo not drawn) | -43.74 |
| CC(=O)N(C)c1nc(CN2CCCCC2Cn2cncn2)cs1 (stereo not drawn) | -7.447 |
| CCC(=O)Nc1nnc(CCCOc2ccccc2)s1 | -6.738 |
| CC(C)(CNc1cn[nH]c(=O)c1Cl)c1ccc2c(c1)OCCO2 | 14.36 |
| Cc1ccc(N2C(=O)N[C@@H]3CCN(C(=O)C4CCCC4)[C@@H]3C2=O)cc1 | -4.286 |
| COc1cc(Br)c(CNc2ccn(CCC(N)=O)n2)cc1OC | -66.5 |
| Cc1noc(C2CCN(C(=O)c3cc(Br)ccc3F)CC2)n1 | 2.952 |
| CC(C)[C@H]1CN(c2ccncc2)C[C@@H]1NC(=O)C1(C#N)CCOCC1 | 98.03 |
| O=C(N1CCOCC1)N1CCOC[C@H](Oc2ccc(C(F)(F)F)cc2)C1 | -17.33 |
| Cn1nc(C(=O)NC2CCCCC2)cc1NC(=O)C1CC1 | 0.3949 |
| Cc1c[nH]c(CN2CCC3(CCCN(Cc4ccc(F)c(F)c4)C3)C2)n1 (stereo not drawn) | -10.55 |
| CCc1ccc(S(=O)(=O)N2CC[C@@](O)(CCOC)[C@H](C)C2)cc1 | -34.1 |
| Cc1cccc(C(=O)Nc2ccc(OC3CCN(C)CC3)cc2)c1 | -4.145 |
| Cc1noc([C@]23COC[C@H]2CN(C(=O)CN(C)C)C3)n1.O=C(O)C(F)(F)F | 111.8 |
| O=C(C1CCN(c2nc3nc[nH]c(=O)c3s2)CC1)N1CCCCC1 | 84.01 |
| Cc1scc(C(=O)N2CCC3(CCCN(C)C3=O)C2)c1-c1ccccc1 (stereo not drawn) | -11 |
| CCN(C)S(=O)(=O)N1C[C@@H]2CC[C@H](C1)N(Cc1cscn1)C2=O | -57.82 |
| COCC(=O)N1CCC2(C1)c1ccccc1S(=O)(=O)N2CC1CC1 (stereo not drawn) | 95.12 |
| Cc1nnc(Cn2cc(I)cc(C)c2=O)o1 | 62.5 |
| COc1c(C)cnc(CN(C)C(=O)c2ccccc2F)c1C | -7.265 |
| COc1cccc(N2CC3(CCN(c4ccc(C)nn4)C3)CC2=O)c1 (stereo not drawn) | 3.863 |
